Compound activity deposited in PubChem by NMMLSC.
MEKK2wt PB1 HTS: raises or lowers MEK5 binding to wildtype human MEKK2 PB1 domain | Q9Y2U5 | bead flow cytometry, Alexa488-MEK5 binding to MEKK2 WT; actives lie on both sides | binding response (% of control), % at 10 µM | 290,000 tested, 1.1% active; in the data active = binding response below about 67% or above about 130%
GRK2 aptamer HTS: inhibitors of human GRK2 displacing RNA aptamer. inhibition of aptamer binding, % at 10 µM. 330,000 tested, 0.59% active. bead flow cytometry, FAM-aptamer displacement from GRK2. AID 488847;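 active = inhibition of aptamer binding above 40%, roughly 3 SD of noise, on plates passing a quality check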;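 also: median bead fluorescence of bound FAM aptamer so fluorescent compounds give negative values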
MEKK2mut PB1 HTS: signal of MEK5 binding to mutant human MEKK2 PB1 domain; bead flow cytometry, Alexa488-MEK5 binding to MEKK2 mutant; percent response, % at 10 µM; 290,000 tested, 0.35% active; AID 1530; in the data active = percent response above about 24%, passing the limit was not always enough
MEKK3 PB1 HTS: modulators (inhibitors or enhancers) of MEK5 binding to human MEKK3 PB1 domain | bead-based flow cytometry, Alexa488-MEK5 binding to MEKK3; actives lie on both sides; 0 = blocked by unlabeled MEK5, 100 = vehicle | 290,000 tested, 1.4% active | binding response (% of control), % at 10 µM | AID 1529;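 active = binding response more than 3 SD above or below the average of its plate-row segment, actives on both sides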;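 also: Alexa488 bead fluorescence after subtracting the streptavidin-only scavenger bead signal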
Target sequence (Q99759 whole entry, looked up, the tested form may be a part): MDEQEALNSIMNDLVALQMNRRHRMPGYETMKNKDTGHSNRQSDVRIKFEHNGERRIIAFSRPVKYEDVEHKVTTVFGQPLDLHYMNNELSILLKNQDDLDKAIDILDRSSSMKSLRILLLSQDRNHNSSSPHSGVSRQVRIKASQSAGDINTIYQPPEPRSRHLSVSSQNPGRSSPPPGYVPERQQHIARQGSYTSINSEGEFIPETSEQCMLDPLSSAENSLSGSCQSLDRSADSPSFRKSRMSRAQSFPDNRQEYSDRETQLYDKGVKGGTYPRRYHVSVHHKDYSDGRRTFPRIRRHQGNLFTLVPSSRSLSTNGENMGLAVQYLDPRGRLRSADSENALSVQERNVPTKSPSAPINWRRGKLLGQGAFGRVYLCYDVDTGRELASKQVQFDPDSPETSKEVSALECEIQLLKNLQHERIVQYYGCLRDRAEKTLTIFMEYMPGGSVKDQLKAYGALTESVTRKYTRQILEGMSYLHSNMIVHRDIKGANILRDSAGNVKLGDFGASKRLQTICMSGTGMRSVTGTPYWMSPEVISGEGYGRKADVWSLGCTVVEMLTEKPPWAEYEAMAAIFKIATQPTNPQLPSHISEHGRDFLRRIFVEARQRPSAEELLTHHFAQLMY
GRK2 CP1: confirmation of human GRK2 inhibitors displacing RNA aptamer | bead-bound GRK2, FAM-aptamer displacement, flow cytometry | aptamer displacement, % at 10 µM | shares compounds with GRK2 aptamer HTS | 2,000 tested, 4% active;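 active = aptamer displacement above 40%, near three times the noise of non-fluorescent compounds, on plates passing quality checks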;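 also: negative values mostly reflect intrinsic compound fluorescence rather than true enhancement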
Aptamer quench: fluorescent aptamer quenching in GRK2 counter-screen dose response | shares compounds with GRK2 aptamer HTS | Fluorescent RNA aptamer beads, flow cytometry; stronger effect = higher value | fluorescence change (kMESF span), kMESF (test concentration not listed) | 110 tested, under 10 active;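 active = compounds whose bead fluorescence drops by more than 37 kMESF across the dose range, marking them as dye quenchers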
Aptamer quench SP: counter-screen for GRK2 aptamer inhibitors: fluorescent aptamer quenchers; 2,000 tested, under 10 active; Carboxyfluorescein RNA aptamer on beads, flow cytometry quenching; stronger effect = lower value; shares compounds with GRK2 aptamer HTS; fluorescence response (% of DMSO), % at 10 µM; AID 504580;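 active = compounds that quench the bead-bound fluorescent RNA probe, cutting fluorescence to under half of the solvent control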;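 also: counterscreen run without GRK2 so only probe quenching by compound is measured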
GRK2 confirm 2: human GRK2 inhibition confirmation, cherry pick 2. shares compounds with GRK2 aptamer HTS. bead-bound GRK2, FAM-aptamer displacement, flow cytometry. inhibition of aptamer binding, % at 10 µM. 360 tested, under 10 active;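 active = inhibition of aptamer binding above 40%, about triple the noise seen with nonglowing compounds, on plates passing quality control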;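 also: negative values mostly come from compounds that fluoresce themselves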
FAM quench SP: counter-screen for GRK2 binding hits: quenchers of fluorescent RNA aptamer. shares compounds with GRK2 aptamer HTS. carboxyfluorescein RNA aptamer beads, flow cytometry quenching; stronger effect = lower value. fluorescence response vs DMSO, % at 10 µM. 360 tested, under 10 active. AID 588494;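 active = response vs DMSO under 50%, meaning signal dropped by over half, treated as fluorescence quencher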;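 also: labelled aptamer on streptavidin beads without GRK2 as a quench counter-screen; 100% = bead fluorescence of DMSO wells and lower means quenching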
* hit, by the source's call; . = no result shown. Only some compounds are listed: those with a hit (about 2.5% of all), similar ones and a draw of the others.

SMILES	MEKK2wt PB1 HTS	GRK2 aptamer HTS	MEKK2mut PB1 HTS	MEKK3 PB1 HTS	GRK2 CP1	Aptamer quench SP	others
CC(=O)NS(=O)(=O)c1cccnc1Nc1ccc(Cl)c(Cl)c1	100	83*	4	100	-2	105
CC(C)C(c1nnnn1C1CCCCC1)N1CCOCC1 (stereo not given)	90	1	-6	99	.	.
CSc1ccc(C(=O)C2CCCN(C(=O)CCCn3cncn3)C2)cc1 (stereo not given)	96	76*	-1	102	6	96
O=C(NCc1ccccc1Cl)c1cccc(NC2=NC3CS(=O)(=O)CC3S2)c1 (stereo not given)	105	2	3	101	-2	97
COc1ccccc1-c1ccc(Nc2cccc(C(C)=O)c2)nn1	102	2	-1	102	-8	103
CC(C)CCNC(=O)NC(=O)COC(=O)/C=C/c1cc(Br)ccc1F	98	0	-3	96	.	.
O=C(O)C1CC(c2cccc(Br)c2)=NO1 (stereo not given)	101	0	2	103	.	.	GRK2 confirm 2=-5;FAM quench SP=107
C=CCOc1cccc(NC(=O)c2ccccc2SC)c1	110	92*	0	115	1	90
O=C(Nc1ccc(S(=O)(=O)Nc2nccs2)cc1)c1cc(-c2ccccc2Cl)nc2ccccc12	.	1	.	.	2	108
Cc1cc(Br)cc(Cl)c1OC(=O)c1cnccn1	102	5	2	102	.	.
O=C(Nc1ccc(S(=O)(=O)Nc2nccs2)cc1)c1cc(-c2ccccn2)nc2ccccc12	100	1	1	98	.	.
Cc1cc2cc(CNC(=O)c3ccc(S(=O)(=O)N4CCCCC4)cc3)ccc2n1C	90	66*	3	93	0	99	GRK2 confirm 2=-12;FAM quench SP=100
O=C(NCCc1ccccc1)C1CCCN(C(=O)Nc2ccc(F)cc2)C1 (stereo not given)	97	1	-4	101	.	.
C=CCNC(=O)/C(=C/c1cccc([N+](=O)[O-])c1)NC(=O)c1ccccc1	104	46*	-1	111	0	97
O=C(CSc1n[nH]c(-c2ccccc2Cl)n1)NCc1cccc(C(=O)O)c1	92	9	-10	99	.	.
Cc1cc(=O)n2nc(N3CCCC(C(=O)NCc4ccccc4Cl)C3)sc2n1 (stereo not given)	103	0	4	98	-1	102
O=C(NC1CCC(O)CC1)c1ccc(NS(=O)(=O)c2cccc([N+](=O)[O-])c2)cc1 (stereo not given)	.	0	.	.	.	.
CCCC[N+](C)(C)CCC(=O)NC(C)(C)CS(=O)(=O)[O-]	101	40	5	103	27	103	Aptamer quench=-236
COc1ccc(CNC(=O)c2cccc(NC(=O)c3ccccc3)c2)cc1	99	2	-6	104	3	104
Cc1ccc(C)c(NC(=O)c2cnn3ccccc23)c1	107	28	8	108	-1	101
CCN(CC)S(=O)(=O)c1cccc(N=NC2=C(O)CCCC2=O)c1	97	1	-2	99	.	.
CCC(CO)Nc1ccc(-c2n[nH]c(=O)c3ccccc23)cc1[N+](=O)[O-] (stereo not given)	102	60*	2	103	.	.	GRK2 confirm 2=-3;FAM quench SP=105
CCNc1nc(NCC)n2c(SCC(=O)Nc3ccc(F)cc3)nnc2n1	.	23	.	.	.	.
CN(CC(=O)NCCc1ccc(S(N)(=O)=O)cc1)S(=O)(=O)c1ccc(Br)s1	98	90*	0	99	2	98
O=C(O)C1CC=CCC1C(=O)Nc1ccc2c(c1)OCCO2 (stereo not given)	100	24	-3	90	.	.	GRK2 confirm 2=12;FAM quench SP=99
SMILES	MEKK2wt PB1 HTS	GRK2 aptamer HTS	MEKK2mut PB1 HTS	MEKK3 PB1 HTS	GRK2 CP1	Aptamer quench SP	others
Cc1cc(Cl)cc(C)c1OCCn1ccnc1	113	42*	11	108	.	.	GRK2 confirm 2=-23;FAM quench SP=100
COC(=O)c1[nH]c2c(c1C)C(=O)CCC2	100	19	1	104	1	93
COc1ccc(C(CC(=O)N2CCOCC2)c2c(OC)cc(OC)c3c(-c4ccccc4)cc(=O)oc23)cc1 (stereo not given)	97	48*	1	95	-1	94
Cc1ccc(NC(=O)CN(C)S(=O)(=O)c2cccc3cccnc23)cc1C	104	2	-1	102	.	.
O=C(O)Cn1c(=O)c2c3c(sc2n(Cc2ccccc2F)c1=O)CCCC3	104	2	5	104	.	.
COc1ccc(C(=O)CN(CCC(=O)O)S(=O)(=O)c2ccc([N+](=O)[O-])cc2)cc1	.	2	.	.	.	.
Nc1c2c(nc3sc4c(c13)CCCC4)CCCCCC2	104	83*	-1	103	-4	92
CC(C)c1nnc(NC(=O)CCS(=O)(=O)c2ccccc2)s1	98	0	5	103	-2	113
O=C(Nc1ccc(N2CCOCC2)c(Cl)c1)c1cccnc1	98	4	2	101	.	.
CSc1ccc(/C=C/C(=O)c2ccc(NC(C)=O)cc2)cc1	91	88*	-4	94	-4	96
CCCc1cc(=O)[nH]c(SCC(=O)c2c[nH]c3ccccc23)n1	88	59*	-4	94	-2	116
COc1cc([N+](=O)[O-])ccc1NC(=O)CN1CCOCC1	96	2	-4	97	.	.
COc1cc(C(F)(F)F)ccc1C(=O)NCCc1ccco1	102	0	6	101	.	.
O=C(O)c1ccc(N=Cc2c(O)ccc3ccccc23)cc1	100	1	1	100	.	.
CCNc1nc(SCC(=O)Nc2ccc(Cl)c(Cl)c2)nc(N(C)C)n1	89	45*	-10	103	0	105
O=C(/C=C/c1ccc2c(c1)OCO2)c1cccnc1	105	0	3	106	.	.
COc1ccc(C(N)CCc2ccc(C)o2)cc1 (stereo not given)	.	79*	.	.	-37	111
CC12CCC(C(=O)n3c1nc1ccccc13)C2(C)C (stereo not given)	112	36	5	111	0	91
